# Most compounds without a hit are left out; they make up all but 3.8% or so of the library.
# Y pestis TopoI: Y. pestis Topo-I inhibition via cleavage products | Y. pestis Topo-I cleavage product accumulation, plate reader | activity, % at 10 µM | hit rate 0.064% among 360,000 | AID 504884; in the data active = activity above about 50%, passing the limit was not always enough
# FBA Mtb inh: inhibitors of M. tuberculosis fructose-bisphosphate aldolase; purified M. tuberculosis FBA, fluorescence read-out; inhibition, % at 1 µM; AID 588726; hit rate 2.3% among 360,000; P9WQA3; in the data active = inhibition above about 27%;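 note: 0% = vehicle and 100% = reference inhibitor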
# Target sequence (P9WQA3 whole entry, looked up): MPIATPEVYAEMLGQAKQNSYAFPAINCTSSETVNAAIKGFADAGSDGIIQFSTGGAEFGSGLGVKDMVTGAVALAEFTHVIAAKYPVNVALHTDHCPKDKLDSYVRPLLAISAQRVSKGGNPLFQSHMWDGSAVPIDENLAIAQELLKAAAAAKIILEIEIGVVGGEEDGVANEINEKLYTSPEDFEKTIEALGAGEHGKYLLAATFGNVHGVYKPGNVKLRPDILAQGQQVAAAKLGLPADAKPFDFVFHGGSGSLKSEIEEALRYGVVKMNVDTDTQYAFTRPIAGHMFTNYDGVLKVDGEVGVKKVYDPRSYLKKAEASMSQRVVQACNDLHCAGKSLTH
# Mtb hypoxia rep: Mtb hypoxia fluorescent reporter inhibition. M. tuberculosis hypoxia-regulated fluorescent reporter, fluorescence. fluorescence inhibition, % (concentration not given with the values). hit rate 0.1% among 300,000. AID 1159583; in the data active = fluorescence inhibition mostly above about 23%, no sharp cut-off; inactive = mostly below about 17%
# PrP UTR inh: suppresses PrP 5' UTR mRNA reporter expression. hit rate 0.35% among 340,000. inhibition, % (test concentration not listed). cell-based PrP 5' UTR mRNA reporter, plate reader. AID 488862; in the data active = inhibition above about 52%; note: 0 = median of the neutral control wells
# PrPC TRFRET: reduces human prion protein on the cell surface; cell surface PrPC, TR-FRET read-out; inhibition, % at 13.8 µM; hit rate 0.43% among 370,000; AID 720596; in the data active = inhibition above about 24%; note: 0% = median of the test wells and 100% = reference compound wells
# GDH-TPI counter: GDH-TPI coupled enzyme inhibition counter-screen | AID 588335 | hit rate 1.2% among 360,000 | GDH-TPI coupled enzyme counterscreen, NADH absorbance | inhibition, % at 4.8 µM; in the data active = inhibition above about 30%;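 note: 0% = DMSO wells and 100% = wells lacking the enzyme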
# * = called active by the depositor; . = not tested or not shown; + = active, no number.
SMILES,Y pestis TopoI,FBA Mtb inh,Mtb hypoxia rep,PrP UTR inh,PrPC TRFRET,GDH-TPI counter
CC1CCN(C(=O)c2cc(Cl)nc3ccccc23)CC1,-2,2,12,-30,2,-1
Cc1c(C(=O)O)cccc1-c1ccc(/C=N/n2cnnc2)o1,4,3,.,-24,-3,31*
Cc1ccc(S(=O)(=O)/N=C2/NC(=O)/C(=C/c3ccccc3)S2)cc1,13,-1,1,-17,9,34*
O=C(N/N=C/c1cc(Br)c(O)c(Br)c1O)c1ccc2c(c1)OCCO2,-22,19,.,-16,2,31*
COc1ccccc1/C=C/C(=O)NCC(=O)N=Nc1c(O)[nH]c2ccccc12,-4,4,6,3,-30,36*
Cc1ccc(C(=O)NC(=Cc2ccc(-c3cccc([N+](=O)[O-])c3)o2)C(=O)NC(C)(C)C)cc1,.,.,4,.,.,.
Clc1cccc(-c2ccc(/C=N/n3cnnc3)o2)c1Cl,6,3,.,3,4,34*
COc1ccc(C(=O)NN=Cc2cccc3cccnc23)cc1,.,.,-5,.,.,.
CC1(C)Cc2c(sc3[nH]c(=S)n(Cc4ccco4)c(=O)c23)CO1,-9,-4,17,-13,5,37*
CCCCn1nc2cc(C(=O)NCc3ccc(C(F)(F)F)cc3C(F)(F)F)ccc2c1OCC,21,22,20,-13,-4,10
Cc1ccc(CC(=O)NN=Cc2ccc(OC(=O)c3ccc([N+](=O)[O-])cc3)cc2)cc1,.,.,-1,.,.,.
COc1ccc(C=Nn2cnc3scc(-c4cccs4)c3c2=O)cc1OC,.,.,6,.,.,.
Cn1c2nc(=O)n(-c3ccccc3)c(=O)c-2nc2c1CCCC2,6,184*,.,.,.,19
O=Cc1ccccc1-n1cncn1,-1,1,6,80*,-5,1
CCOc1ccccc1N(C(=O)c1snc(C(N)=O)c1N)C(C(=O)NCc1ccccc1)c1ccc(O)cc1 (stereo not drawn),11,7,-6,-25,-21,10
Cc1ccc(Cn2ccc(NC(=O)c3cc(-c4cccs4)on3)n2)cc1,87*,2,7,-18,-2,6
CCOC(=O)N/N=C\C=C\c1ccc2c(c1)OCO2,-3,3,.,-50,-7,37*
CCCN(CCC)CCCNC(=S)Nc1ccc2nc(N3CCN(C)CC3)cc(C)c2c1,-14,14,14,-12,-14,32*
Cc1ccc(NCC(=O)NN=Cc2cccn2C)cc1,.,.,4,.,.,.
COC(=O)C1=C(C(=O)OC)C2N(C)c3ccccc3[C@@]23CC(C(=O)OC)N=C3N1 (stereo partly drawn),.,.,1,.,.,.
COc1cccc(Oc2c(C)oc3c(CN4CCCC4)c(O)ccc3c2=O)c1,-6,173*,-3,8,9,23
CCCc1nc2ccccc2c(=O)n1/N=C/c1ccc(O)cc1,4,-2,.,-24,-4,35*
COCCCNC(=O)Cc1c(C)c2c(cc(C)c3c(C)c(C)oc32)oc1=O,-1,8,11,0,0,9
CCc1ccc(/C=N\NC(=O)c2ccc(Br)o2)s1,1,-2,.,-19,4,47*
COc1ccc(CN2Cc3cnnn3-c3ccccc3C2C#N)cc1 (stereo not drawn),12,-1,.,-5,2,7
SMILES,Y pestis TopoI,FBA Mtb inh,Mtb hypoxia rep,PrP UTR inh,PrPC TRFRET,GDH-TPI counter
COc1cc(OC)c(OC)cc1/C=N/NC(=S)NCC1CCCO1 (stereo not drawn),-1,14,.,-27,1,34*
Cc1ccc2nc(-c3ccc(NC(=O)COC(=O)c4ccco4)cc3)sc2c1,15,10,-6,-6,10,21
CC(=O)Nc1ccccc1NC(=O)CC(C)=NNC(=O)Cc1cccc2ccccc12,.,.,0,.,.,.
CC(C)(C)c1csc(N/N=C/c2cccnc2)n1,3,-1,.,-49,6,14
COCCn1nnnc1CN1CCN(c2cccc(C(F)(F)F)c2)CC1,-2,191*,.,-21,-8,-5
C=CCOc1c2ccc(C(=O)NCCc3ccc(C)cc3)cc2nn1C,4,15,9,-12,4,9
CCCNC(=O)N1C2CCC1C(C(=O)OC)=C(c1ccc(Cl)c(C(F)(F)F)c1)C2 (stereo not drawn),.,.,3,.,.,.
CC(=C\C(=O)O)/C(=C\c1cccc2ccccc12)C(=O)O,-3,3,-12,.,-2,31*
CC(C)(C)c1ccc(C(=O)NCCCNC(=O)c2ccccn2)cc1,3,6,6,-13,-7,4
O=C(N/N=C/c1ccc([N+](=O)[O-])cc1)c1ccccc1OCc1ccccc1,5,0,.,-15,-7,11
COc1ccc(C2SCC(=O)N2c2ccc(F)cc2)cc1 (stereo not drawn),-3,0,5,-16,9,5
Cc1nc(/C=[N+](\[O-])C(C)(C)/C=N/O)n(O)c1C,-5,-2,.,-20,-6,31*
C=CCOc1ccccc1C=NNC(=O)c1ccc(Cl)cc1Cl,.,.,5,.,.,.
COc1cc2c(cc1OC)C(SC)=NC1(CCCC1)C2,3,-1,5,-16,-7,-6
COc1ccc(-c2cc(=NCCCCCC(=O)O)c3cc(C)ccc3o2)cc1,0,.,14,-30,-25,50*
CC1CCN(CCCNC(=O)c2cc3c(s2)-c2ccccc2OC3)CC1,-1,+,15,-6,-19,8
CCN(CC)CCN1C(=O)C(=O)C(=C(O)c2c(C)[nH]c(C(=O)OC)c2C)C1c1ccccc1OC (stereo not drawn),.,.,6,.,.,.
CCCc1cc(=O)oc2c3c(cc(OCC(=O)NCCCn4ccnc4)c12)OC(C)(C)CC3,12,170*,.,-9,1,16
O=C(/C=C/c1ccco1)NC(=S)Nc1ccccc1N1CCOCC1,-1,-2,5,-32,-8,46*
Cc1cc(=O)oc(C)c1C(=O)NCCC(C)C,-2,0,5,-5,-3,32*
COc1ccc(Nc2nc(NN=Cc3ccc(N(C)C)cc3)nc(C)c2[N+](=O)[O-])cc1,.,.,3,.,.,.
c1ccc(Nc2nnc(-c3cccc4ccccc34)o2)cc1,13,4,21,.,1,13
COc1c2ccoc2nc2c(OC)c(OC[C@@H](O)C(C)(C)O)ccc12,-4,146*,.,-4,-8,23
COc1ccc(C2CC(=O)C3=C(C2)Nc2ccccc2N(C(C)=O)C3c2ccco2)cc1 (stereo not drawn),17,3,-2,-14,0,47*
O=C(CN1CCN(S(=O)(=O)c2ccc(Br)cc2)CC1)NN=Cc1ccncc1,.,.,5,.,.,.
Cn1nc(C(=O)OCC(=O)NCc2ccc(Cl)cc2)c2ccccc2c1=O,9,0,31*,-14,6,1

# Screens deposited in PubChem by several laboratories.
